# Shiga toxin inh: inhibitors of Shiga toxin in Vero cells | Vero cells, Shiga toxin protein synthesis inhibition reporter | inhibition, % at 38.7 µM | 290,000 compounds, 9.2% hits; in the data active means inhibition mostly above about 28%, no sharp cut-off; inactive means mostly below about 43%
# RE007 growth inh: less growth of the S. pombe RE007 Vpr strain; S. pombe RE007 Vpr strain, BacTiter-Glo ATP luminescence, 24 h; Potency, µM (series often up to 92.2 µM), most hits filed as inhibitors; 360,000 compounds, 0.21% hits; AID 651644; active means well fitted falling curve with a large enough effect; inconclusive means small, poorly fitted or top-dose-only effect; inactive means no such curve, though single readings can be large or run the other way; further: nearly all actives have a fitted effect of over 50% in size
#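 Fission yeast strain RE007, carrying one chromosomally integrated HIV-1 vpr copy, was seeded at OD 0.01 in PMG+AL medium with 23 nL pinned compound. After 24 h at 30 °C and 99% humidity, viability was read by BacTiter-Glo luminescence.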
# LmPK inh: LmPK (Leishmania mexicana) enzyme inhibition; Q27686; purified LmPK, Kinase-Glo ATP luminescence, 1 h; Potency, µM (top dose mostly 57.5 µM), most hits filed as inhibitors; 290,000 compounds, 0.37% hits; AID 1721
# Target sequence (Q27686 whole entry, looked up): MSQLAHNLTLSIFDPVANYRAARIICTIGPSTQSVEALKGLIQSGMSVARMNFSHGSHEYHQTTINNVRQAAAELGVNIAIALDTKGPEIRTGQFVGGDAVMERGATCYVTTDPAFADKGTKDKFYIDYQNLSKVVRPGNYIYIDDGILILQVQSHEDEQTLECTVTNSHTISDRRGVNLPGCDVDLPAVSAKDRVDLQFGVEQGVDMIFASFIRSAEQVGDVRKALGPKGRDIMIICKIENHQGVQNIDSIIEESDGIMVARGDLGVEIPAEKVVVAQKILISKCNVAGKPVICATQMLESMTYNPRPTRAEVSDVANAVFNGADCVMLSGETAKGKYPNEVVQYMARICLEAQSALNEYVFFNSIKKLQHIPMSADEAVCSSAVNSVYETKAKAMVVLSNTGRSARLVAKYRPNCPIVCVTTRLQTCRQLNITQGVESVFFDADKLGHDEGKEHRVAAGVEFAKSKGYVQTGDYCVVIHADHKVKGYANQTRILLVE
#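 In 50 mM imidazole pH 7.2 with 7 mM MgCl2, LmPK (0.1 nM) turned over PEP (0.5 mM) and ADP (0.1 mM) for 1 h at room temperature. Luciferase read-out of ATP.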
# FBPA Giardia inh: blocks Giardia fructose-bisphosphate aldolase activity | A8B2U2 | purified Giardia FBPA | Potency, µM (highest dose often 59.6 µM), actives largely listed as inhibitors | 290,000 compounds, 0.71% hits | AID 2451; further: nearly all actives have a fitted effect of over 55% in size
#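 40 nM FBPA preincubated 10 min at RT with compound (up to 57.5 uM final), then substrate plus GAPDH/TPI/NAD/arsenate coupling and diaphorase/resazurin added. Fluorescence read after 20 min at RT, 525/598 nm.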
# CHX counter: counter-screen for Shiga toxin inhibitors: cycloheximide protein synthesis inhibition. cell reporter, cycloheximide protein synthesis inhibition counterscreen. max response, %. 300,000 compounds, 12% hits; in the data active means max response mostly above about 13%, no sharp cut-off; inactive means mostly below about 14%; further: read at 38.3 µM for the half of the compounds with a filed dose
# TbPYK inhibitor: inhibitors of Trypanosoma brucei pyruvate kinase; Potency, µM (titrated, usually from 76.8 µM), most hits filed as inhibitors; 410,000 compounds, 0.12% hits; Q57TT1; AID 624173; TbPYK enzyme, Kinase-Glo Plus ATP luminescence, 45 min; further: nearly all actives have a fitted effect of over 50% in size
#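 TbPYK + substrate in 50 mM TEA pH 7.2, 100 mM KCl, 10 mM MgCl2, 0.05% BSA, 0.01% Tween-20; cpd pinned; ADP 130 uM final; 45 min RT; Kinase-Glo Plus 10 min; luminescence endpoint.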
# A number is an active result; – = inactive; ? = inconclusive; · = not tested or not shown; [ ] = remark or other dose. Only a selection was taken, and hits are over-represented in it overall. Unless noted, the call rests on the fitted dose curve; in most records, active means well fitted curve in the direction sought with a large enough effect; inconclusive means small, poorly fitted or top-dose-only effect, or another doubt; inactive means no such curve, though single readings can be large; an effect the other way counts as inactive or inconclusive.
SMILES,Shiga toxin inh,RE007 growth inh,LmPK inh,FBPA Giardia inh,CHX counter,TbPYK inhibitor
COc1cccc(C(=O)Nc2ccncc2)c1,–,·,–,–,–,·
OC[C@@H]1CN(Cc2cccs2)C[C@H](n2cnc3c(NC4CCC4)ncnc32)O1,·,–,·,·,·,–
O=C(Nc1ccc(NC(=O)C23CC4CC(CC(C4)C2)C3)cn1)c1ccco1,69,–,–,–,48,–
Nc1cc(C(=O)OCC(=O)NCCNC(=O)COC(=O)c2ccc(Cl)c(N)c2)ccc1Cl,–,–,–,–,–,–
COCCn1nnnc1C(c1ccc(OC)c(OC)c1)N1CCN(C(=O)c2ccco2)CC1 (stereo unspecified),–,–,–,?,–,–
O=c1oc(CCO)cc2ccccc12,·,–,·,·,·,–
Cn1c(/C=C/c2ccccc2)nc2ccccc2c1=O,57.0,–,–,–,27.9,–
COc1cc(OC)c(C2Nc3ccccc3-c3nnc(SCc4ccccc4)nc3O2)cc1OC (stereo unspecified),·,·,·,·,·,–
COc1c(O)cc2oc(-c3ccc(O)cc3)cc(=O)c2c1O,51,–,–,–,13,–
CCCCCCCCCCCCCCCCn1cc[n+](C)c1,–,14.1µM,–,–,–,–
CNC(C)C#Cc1ccc2c(=O)c3c(OC)cccc3oc2c1 (stereo unspecified),46,·,–,–,37,·
CCOCC(=O)Nc1cc(C(=O)NCCc2ccccc2)ccc1Cl,43,–,–,–,42,–
COc1ncnc2c1ncn2CCCNCCCN1CCCC1=O,·,–,·,·,·,–
COc1ccc2cc(C(=O)NCCc3ccccc3)[nH]c2c1,–,–,–,–,21.6,–
C/C(N)=C(/C#N)C(=O)CSc1nnc(NC(C)C)s1,58.4,–,–,–,30.1,–
CC(C)C1Cc2ccccc2-c2[nH]c(=S)[nH]c(=O)c21 (stereo unspecified),·,–,·,·,·,–
O=C(NCc1nnc(SCC(=O)N2CCCCC2)o1)c1c(F)cccc1Cl,–,–,–,·,–,–
Cc1ccc(NC(=O)Nc2ccc(Cl)c(Cl)c2)nc1,70,–,–,–,32,–
O=[N+]([O-])c1ccc(OCc2cnc(Cl)s2)cc1,–,–,–,–,32,–
Cc1cccc2c(N=O)c(O)n(CCc3ccccc3)c12,–,–,–,·,–,–
COC(=O)c1ccc(NC(=O)CSc2nc3ccc(N4C(=O)C5C6C=CC(C6)C5C4=O)cc3s2)cc1 (stereo unspecified),–,–,–,–,23,–
COCCn1c(C)cc(C(=O)COC(=O)c2ccc[nH]c2=O)c1C,–,–,–,–,–,–
O=C(N[C@H]1CCCc2ccccc21)O[C@@H]1C(=O)c2cc(Br)ccc2O[C@H]1c1ccc2c(c1)OCO2,·,·,·,–,·,·
N#CCCn1cc(/C=N/N=C2\NC(=O)C(CC(=O)O)S2)c(-c2ccc(F)cc2)n1 (stereo unspecified),–,–,–,–,–,–
Cc1cnn(-c2cc(Oc3ccccc3)ncn2)c1,112,?,–,–,52,–
SMILES,Shiga toxin inh,RE007 growth inh,LmPK inh,FBPA Giardia inh,CHX counter,TbPYK inhibitor
CC(=O)c1sc(NC(=O)c2ccc(F)c(F)c2)nc1C,–,–,–,–,–,–
O=[N+]([O-])c1cccc(CN2C(COCc3ccccc3)CCC=CS2(=O)=O)c1 (stereo unspecified),82,·,·,–,38,·
COc1cc(CNc2ccc(S(N)(=O)=O)cc2)ccc1OCc1ccccc1F,·,–,·,·,·,–
CC(=O)c1c(C)[nH]c(C(=O)Nc2ccc(S(=O)(=O)N(C)C)cc2)c1C,–,–,–,–,–,–
O=C(NC1CCCC1)c1cc(-c2ccc(Cl)cc2)on1,59,–,–,–,27,–
CC(C)(C)OC(=O)COc1ccc(/C=N/NC(=O)CN2CCCCC2)cc1,88,–,–,–,45,–
O=C(NCc1ccco1)c1cc2cc(Br)ccc2o1,86.6,?,–,·,34.5,–
CCc1ccc2oc(-c3cccc(NC(=O)c4ccc(N5CCC(C)CC5)c([N+](=O)[O-])c4)c3)nc2c1,·,·,·,·,·,–
CCOC(=O)Cc1csc(NC(=O)C(C)(C)CC)n1,51.0,–,–,–,31.1,–
Cc1ccccc1OCC(=O)NC1=NCCS1,31.9,–,?,–,29.2,–
CC(C)(C)C(=O)Nc1ccc(NC(=O)c2ccco2)nc1,–,–,–,–,–,–
COc1ccc(C(=O)OCC(=O)Nc2ccc(OC(F)F)cc2)c(OC)c1,–,–,–,–,–,–
O=C1C2CCC(C2)[C@@H]2CCCCN12 (stereo partly specified),–,·,·,–,–,·
O=S(=O)(O)c1ccc2c(c1)-c1nc-2nc2[nH]c(nc3nc(nc4[nH]c(n1)c1ccc(S(=O)(=O)O)cc41)-c1ccc(S(=O)(=O)O)cc1-3)c1ccc(S(=O)(=O)O)cc21,–,·,·,?,–,·
CCCC(=O)N1CCC1(C)C(=O)NS(=O)(=O)c1cccc(Cl)c1 (stereo unspecified),·,–,·,·,·,–
C[n+]1ccccc1/C=C/c1ccc(F)c(F)c1,·,–,–,–,–,–
Cc1ccc2c(COC(=O)CNC(=O)c3ccccc3)cc(=O)oc2c1,–,–,–,–,36,–
COc1cc2c(cc1/C=C/[N+](=O)[O-])OCO2,–,14.1µM,–,–,–,–
Cc1nnc(SCC(=O)NC(=O)Nc2ccc3c(c2)OCCO3)n1N,50,–,–,–,39,–
CN(CCOc1ccccc1)C(=O)C1CCC(=O)N(CCc2ccc(Cl)cc2)C1 (stereo unspecified),87,–,–,·,46,–
Clc1ccc(-c2nc(Cc3ccccc3)no2)cc1,–,–,–,–,31,–
CCOc1cccc(C(=O)c2ccc(O)c(O)c2O)c1,·,·,·,19.9µM,·,·
Oc1cccc2c(NC(=S)Nc3ccc(OC(F)F)cc3)cccc12,88.4,–,–,?,74.1,–
CSc1ccc(CNc2ccc(C)cc2)cc1,80,–,–,–,36,–
COc1cc2c(cc1OC)CN(c1ccc(C(F)(F)F)cn1)CC2,52.7,?,–,–,21.1,–
O=c1c(S(=O)(=O)c2ccccc2)cn(Cc2ccc(F)cc2)c2cc(N3CCCCC3)c(F)cc12,·,·,·,·,·,–
CSc1ccc(Cl)c(C(=O)Nc2nccs2)c1,–,–,–,–,–,–
O=C(NCc1ccc(F)cc1)C1CCN(S(=O)(=O)c2ccc(Br)s2)CC1,37.1,–,–,–,14.9,–
CCN(CC)c1ccc(/C=N/n2nnnc2N)c(O)c1,–,–,–,–,14,–
